# This excerpt belongs to a sample that is enriched for hits.
# PINK1 expr mod – modulators of PINK1 expression. PINK1 immunofluorescence, high-content cytometry, 24 h. Potency, µM (doses to about 76.6 µM), actives largely listed as activators. actives 0.2% (n = 410,000). AID 624263; active = well fitted activation curve with a large enough effect; inconclusive = small, poorly fitted or top-dose-only effect; cell line not stated here; note: nearly all actives have a fitted effect of over 65% in size
#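 Compound titrations (5 concentrations, 24 h) on a stable cell line; DMSO and CCCP controls. Endpoint: fixed-cell PINK1 immunofluorescence with mitochondrial, cell and nuclear markers, scanned by microplate cytometer.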
# HttQ103 aggreg – mutant huntingtin aggregation inhibition | PC12 HttQ103-GFP aggregates, Acumen cytometry, 40 h | Potency, µM (series often up to 46.1 µM), hits mostly inhibitors | actives 1.1% (n = 220,000) | AID 1688; note: nearly all actives have a fitted effect of over 60% in size
#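 PC12 cells with ecdysone-inducible HTT exon1 Q103-GFP, induced by 100 nM tebufenozide, given compounds in a concentration series. GFP aggregates (1–25 um, 6 SD above background) counted in lysates by laser-scanning cytometry, 488 nm excitation.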
# Epigenetic reg – derepresses silenced GFP reporter in murine cells; actives 0.2% (n = 280,000); Potency, µM (series often up to 53.9 µM), hits mostly activators; murine LDR cells, GFP reporter derepression, 30 h; note: nearly all actives have a fitted effect of over 60% in size
#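 Murine LDR cells bearing a silenced CMV-driven GFP reporter were exposed to compound for 30 h at 37 C. After PBS washes, GFP-positive cells (20-120 um objects) counted by laser-scanning microplate cytometry.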
# HTT cytoprotect – protects HTT-Q103 PC12 cells, measured by ATP; actives 0.14% (n = 230,000); PC12 HTT-Q103 induced, cytoprotection, ATP luminescence, 40 h; Potency, µM (titrated, usually from 56.4 µM), usual class: activators; note: nearly all actives have a fitted effect of over 45% in size
#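 Readout: ATPlite luminescence (ATP level). Model: stable PC12, inducible Htt exon1 Q103-GFP. Inducer: tebufenozide, 100 nM final. Compounds: dose series. No G418 in medium.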
# Numbers stand for hits; – = inactive; ? = inconclusive; · = no result given; ! = not active in a repeat; [ ] = another dose, or the depositor's remark. Unless noted, calls come from the whole dose curve; as a rule, active = well fitted curve in the direction sought with a large enough effect; inconclusive = small, poorly fitted or top-dose-only effect, or another doubt; inactive = no such curve, though single readings can be large; an effect the other way counts as inactive or inconclusive.
SMILES,PINK1 expr mod,HttQ103 aggreg,Epigenetic reg,HTT cytoprotect
NS(=O)(=O)c1ccc(N=Nc2c(-c3ccccc3)[nH]n(-c3nc(-c4ccccc4)cs3)c2=O)cc1,–,5.62µM,–,–[10 µM]
Cc1ccc(C2=NC(C)(C)N=C2SCC(=O)Nc2ccc(Cl)cc2)cc1,–,–[9.22 µM],–,–
CN(C)C(=O)c1ccc(NC(=O)c2cncc(Br)c2)cc1,–,15.8µM,–,–[10 µM]
Cc1cc(C(=O)COc2cccc(-n3cnnn3)c2)c(C)n1-c1ccccc1,–,11.2µM,–,–
COC(=O)C1=C(CCc2ccccc2)NC(=O)NC1c1ccc(Br)cc1 (centres undefined),–,·,·,·
Cc1cc(C)c2nc(SC(C)C#N)cc(C)c2c1 (centres undefined),–,–,–,0.63µM
O=C(Cn1nc(-c2ccc(Cl)cc2)ccc1=O)NCC1COCCO1 (centres undefined),–,·,·,·
CN1CCN(NC(=O)c2ccc(S(=O)(=O)N3CC4(C)CC3CC(C)(C)C4)cc2)CC1 (centres undefined),–,–[9.22 µM],–,–[10 µM]
COc1ccc(-n2c(C)cc(/C=C3\SC(=S)N(Cc4ccco4)C3=O)c2C)cc1,–,–,?,–[10 µM]
Cc1c(N=C2N=C(NC(=O)c3ccc(F)cc3)c3ccccc32)c(=O)n(-c2ccccc2)n1C,39.8µM,–,–,–[10 µM]
CC(C(=O)N1c2ccccc2Sc2ccccc21)n1nnc(-c2cccs2)n1 (centres undefined),·,4µM,–,–[10 µM]
CCOc1ccc(NC(=O)CSc2nc(-c3ccc(F)cc3)cc(C(F)(F)F)c2C#N)cc1,–,·,–,·
CC1(C)Cc2c(c(=S)nc(-c3ccccc3)n2CCN2CCOCC2)CO1,–,–,–,–[0.074 µM]
COc1ccc(NC(=O)CSc2c3c(nc4ccccc24)CCCC3)c(OC)c1,–,–,–,–[10 µM]
Cc1ccc(N/C(N)=N/c2nc(C)cc(C)n2)cc1,–,–,–,·
O=C(N/N=C/c1ccoc1)c1cc(Br)ccc1O,–,·,·,·
CN(C)c1ccc(/C=C(\C#N)C(=O)Nc2nc3c(s2)CCN(Cc2ccccc2)C3)cc1,?,–[9.22 µM],7.94µM,–
Cc1ccc(O)c(C(=O)CC(=O)c2ccc(Cl)cc2)c1,–,·,·,·
COc1ccc(-c2nc(CS(=O)CC(=O)NCc3ccc(Cl)cc3)c(C)o2)cc1OC (centres undefined),–,·,·,·
Cc1cccc(OCC(=O)NCCc2nc3ccccc3[nH]2)c1C,–,·,–,·
COc1ccccc1CNC(=O)CCCn1c(=O)c2ccccc2n(Cc2ccccc2F)c1=O,–,·,–,·
CN(C)c1ccc(C(=O)NN2C(=O)c3ccccc3C2=O)cc1,–,–,–,–
c1csc(CCNc2ncnc3sc4c(c23)CCC4)c1,–,7.9µM,–,–
COc1ccccc1N1CCN(CCCNc2c(C)c(=O)n(C)c(=O)n2C)CC1,–,·,–,–
O=S(=O)(NC1CCCc2ccccc21)c1cnc[nH]1 (centres undefined),–,–,–,–
SMILES,PINK1 expr mod,HttQ103 aggreg,Epigenetic reg,HTT cytoprotect
O=C(NCc1ccccn1)c1ccc(Br)s1,–,–,–,–[0.074 µM]
COc1ccc(NS(=O)(=O)c2ccc(-n3nnc4ccccc43)c([N+](=O)[O-])c2)cc1,?,–[9.22 µM],–,–
O=C(N/N=C\c1cn(-c2ccccc2)nc1-c1ccccc1)c1ccc(Br)o1,–,25.1µM,–,–
CCC1(C)CC2(CCCN(CCC(O)(c3ccccc3)c3ccccc3)C2)CCO1 (centres undefined),44.7µM,–[9.22 µM],?,–[10 µM]
O=C(c1cc(-c2ccc(Cl)c(Cl)c2)on1)N1CCOCC1,–,·,·,·
Cc1ccc(-c2nn(-c3ccccc3)cc2/C=N/NC(=O)c2ccc(Br)o2)cc1,–,7.08µM,–,–
CCN(CC)S(=O)(=O)c1cccc(-c2n[nH]c(=S)n2/N=C/c2ccc(OC(F)F)cc2)c1,–,22µM,–,–[1.9 µM]
CC1(C)CC2(CCCN(CC(O)(c3ccccc3)c3ccccc3)C2)CCO1 (centres undefined),?,–[9.22 µM],–,–[10 µM]
CCc1nc(Cl)c(C#N)c2c1CCCC2,–,11µM,–,–[10 µM]
O=C(NCc1ccncc1)c1cncc(Br)c1,–,–,–,–
CCCC1C2CN(C(C)C)CC=C2C(C#N)=C(N)C1(C#N)C#N (centres undefined),10µM,?,–,–
O=C(CN1CCN(c2ncccn2)CC1)N1CCCc2c1c(=O)oc1ccc(O)cc21,–,?,–,–[10 µM]
CCCCCCCCCCCCCCCCn1cc[n+](C)c1,–,13µM!,–,–[10 µM]
C=C1CC[C@@H]2[C@](C)(CC[C@@H](O)[C@]2(C)CO)[C@@H]1C/C=C1/C(=O)OC[C@H]1O,·,·,·,40µM
Cc1cc[n+](C2=C([O-])c3ccccc3C(=O)/C2=N\S(=O)(=O)c2cccs2)cc1C,–,10µM,–,–[10 µM]
COc1ccc2[nH]c3c(NCCC4=CCCCC4)ncnc3c2c1,–,12.6µM,–,–
CC(=O)NC1=C(N(C)C2CCS(=O)(=O)C2)C(=O)c2ccccc2C1=O (centres undefined),–,12.6µM,–,·
Cc1ccc(OCC(=O)N2CC(C)OC(C)C2)c([N+](=O)[O-])n1 (centres undefined),–,–,–,0.05µM
O=C(Nc1cccnc1)C1(F)C(F)(F)C(F)(F)C(F)(F)C(F)(F)C1(F)F,–,6.31µM,–,–
CCC/C=N/NC(=O)c1cc(Br)ccc1O,–,16µM,–,–[10 µM]
CCn1c(=O)cc(OCC(=O)Nc2ccc(C)c(F)c2)c2ccccc21,–,·,–,·
CN(C)CCNC(=O)/C(=C/c1ccc(-c2ccc(Cl)cc2Cl)o1)NC(=O)c1ccccc1,–,35µM,–,·
CCN(CC)c1ccc2cc(-c3nnc(-c4ccccc4)o3)c(=O)oc2c1,–,7.08µM,3.16µM,–[10 µM]
COc1ccccc1-c1c(-c2ccc(OCC(=O)NN)cc2O)n[nH]c1C(F)(F)F,–,–,–,·
CCOC(=O)c1ccc(-c2ccc(/C=C(\C#N)C(=O)Nc3c(C)cccc3Cl)o2)cc1,–,·,11µM,·
SMILES,PINK1 expr mod,HttQ103 aggreg,Epigenetic reg,HTT cytoprotect
O=[N+]([O-])c1ccc(Sc2n[nH]c(-c3ccc(Cl)cc3Cl)n2)nc1,–,?,–,0.79µM
CCC(Oc1ccc(F)cc1)C(=O)Nc1cc(-c2ccc(C)cc2)no1 (centres undefined),–,·,–,·
O=C(Nc1cccc2c1C(=O)NC2=O)c1ccc(S(=O)(=O)N2CCCC2)cc1,–,–,–,–
CN1CC=C2C(C#N)=C(N)C(C#N)(C#N)[C@H](c3cccc(Cl)c3)C2C1 (some centres undefined),11µM,–,–,–
O=C(CCCn1c(=O)c2ccccc2n(Cc2ccccc2)c1=O)NCc1ccco1,–,–[9.22 µM],–,–
O=C(O)C1C2C=CC(C2)C1C(=O)NCCCN1CCOCC1 (centres undefined),–,–,–,–[10 µM]
CC(=O)Nc1nc(N2C(=O)c3ccccc3C2=O)n(-c2ccccc2)n1,–,–,–,–
CCOC(=O)c1cc(-c2ccccc2)n(CCCC(=O)Nc2ccc(CC)cc2)c1C,–,·,–,·
Cc1cccc(NC(=O)Cc2coc3ccc4ccccc4c23)n1,11µM,–,–,–
Cc1cccc(NC(=O)c2oc3c(c2C)C(=O)CC(C)(C)C3)n1,?,22.4µM,–,–[0.074 µM]
CCC(C)NS(=O)(=O)c1ccc(F)c(C(=O)Nc2c(F)cc(F)cc2Br)c1 (centres undefined),–,–,–,–
c1csc(-c2csc3ncnc(NCCCN4CCOCC4)c23)c1,–,7.9µM,–,–[1.9 µM]
CCOc1ccccc1NC(=O)CCN(c1ccc(C)cc1)S(=O)(=O)c1ccccc1,–,–,–,–[10 µM]

# Assay outcomes from PubChem.
